Among all 69,000 compounds or so, about 50 (0.07%) showed an effect of 50% or more. For the sample, strong results were picked, then their nearest neighbours and some compounds at random.

Lysine--tRNA ligase (Plasmodium falciparum (isolate 3D7)), sequence (Q8IDJ8 1-583): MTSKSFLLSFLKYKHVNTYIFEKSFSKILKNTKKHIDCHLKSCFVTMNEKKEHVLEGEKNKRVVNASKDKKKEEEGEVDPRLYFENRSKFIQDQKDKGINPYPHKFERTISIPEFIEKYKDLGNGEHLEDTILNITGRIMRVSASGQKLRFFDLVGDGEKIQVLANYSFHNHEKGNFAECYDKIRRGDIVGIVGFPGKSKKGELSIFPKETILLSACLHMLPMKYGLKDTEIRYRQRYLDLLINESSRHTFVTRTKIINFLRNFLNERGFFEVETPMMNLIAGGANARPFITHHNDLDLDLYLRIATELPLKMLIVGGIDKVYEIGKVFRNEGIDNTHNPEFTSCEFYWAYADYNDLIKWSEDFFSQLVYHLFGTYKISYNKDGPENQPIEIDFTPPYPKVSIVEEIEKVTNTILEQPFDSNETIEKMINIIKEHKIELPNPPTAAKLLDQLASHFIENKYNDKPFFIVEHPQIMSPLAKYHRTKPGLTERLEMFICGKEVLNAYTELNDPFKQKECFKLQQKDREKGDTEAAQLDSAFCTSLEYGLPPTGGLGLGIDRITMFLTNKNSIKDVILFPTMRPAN

This assay has as its target Lysine--tRNA ligase (Plasmodium falciparum (isolate 3D7)) (UniProt Q8IDJ8). Description: Pf-KRS-1 (Lysyl-RNA Synthetase-1, KRS-1, cytosolic KRS) from Plasmodium falciparum. Inhibitor assay, 384 well plate, luminescence read. It counts as functional. Particulars: 30 µM. Further details: scale not given: in the data most compounds retested in dose-response had high values.
For `COc1cccc(C2CC(=O)Nc3nc(N)sc32)c1OC` (stereo unspecified), the Percent Effect was found to be 62.7%. Then `CN1[C@H](CN2CCCC2)C[C@@H]2CN(C(=O)Cc3cccs3)CC[C@@H]21`, with -1.4%.

Regarding `CC(C)C(=O)N1CCN(C(=O)c2cc(C(C)C)no2)[C@H]2CS(=O)(=O)C[C@H]21`, the Percent Effect was 2.34%.

Turning to `CC(C)CN1Cc2nc(N3CCCC3)ncc2C1=O`, the Percent Effect came out at 6.16%. Then `Cc1ncsc1CN1C[C@H](C(=O)N2CCCO2)[C@@H]2CCO[C@@H]2C1`, with 0.217%; and `CC(C)=CCN1C(=O)[C@H]2CC[C@@H]1CN(C(=O)CCc1n[nH]c(C)c1C)C2`, with -4.7%.

With `COCCN1C(=O)CO[C@H]2CN(Cc3ccccc3Cl)C[C@@H]21`, the Percent Effect was determined as 3.69%. Then `CCO[C@@H]1CC[C@H]2[C@H]1OCCN2Cc1ccoc1`, with 2.1%; and `CC/C=C(\C)CN1CCC(CNC(=O)c2c[nH]c(=O)c(Cl)c2)C1` (stereo unspecified), with -1.78%; and `Cn1ncc2c1NC(=O)CC2c1ccccc1Br` (stereo unspecified), with 1.2%. Then `Fc1cnc(N2CCO[C@H]3CN(CC4CCC4)C[C@H]32)nc1`, with -1.14%. Then `CCOCC1CN(Cc2ccc(OC)cc2)Cc2nn(C)cc21` (stereo unspecified), with -4.8%; and `Cc1cc(=O)n(C)cc1NC(=O)Cc1cccc(F)c1`, with 19.8%. For `CCCn1nc2c(cc1=O)CN(CC1CCCCO1)CC2` (stereo unspecified), the Percent Effect came to 8.29%. As to `CO[C@@H]1CCN(S(=O)(=O)c2cccnc2)[C@@H]2CN(CC3CC3)C[C@@H]21`, the Percent Effect turned out to be 4.3%. Consider `COc1ccc(CNC(=O)Nc2ccc(=O)n(C)c2)cc1`, for which the Percent Effect stood at 77.6%. With `N#Cc1cccc(C(=O)Nc2ccc([C@@H](O)[C@H]3COCC(=O)N3)cc2)c1` the figure was 5.33%. `c1cnc2c(-c3nccn3C[C@@H]3CCCN4CCCC[C@H]34)cccc2c1`: the Percent Effect is 1.5%. Then `CC(C)CN1Cc2nc(N3CCC(O)CC3)ncc2C1=O`, with 4.55%. With `COc1cccc(-c2n[nH]c3c2CN(C(=O)c2cccc(=O)[nH]2)CC3)c1` the figure was 55.1%. With `COCCn1cc(NC(=O)C(C)CCc2ccccc2F)ccc1=O` (stereo unspecified) the figure was 34.2%; with `COc1ccc(C2CC(=O)Nc3c2cnn3C)cc1` (stereo unspecified), -3.99%; with `Cc1nnc(NC(=O)NCc2ccoc2)s1`, 0.941%.

Regarding `COCC(=O)N1C[C@H]2CCC[C@@]2(COC)C1`, the Percent Effect was 3.43%. `CNc1nc2c(s1)C(c1cccc(Cl)c1Cl)CC(=O)N2` (stereo unspecified): the Percent Effect was 29.5%. Take `CN1CCC(N2Cc3nc(N)ncc3C2=O)CC1`: the Percent Effect was found to be 2.22%.

As for `CC(C)CS(=O)(=O)N1C[C@H]2C[C@H](C(=O)Nc3cccnc3)[C@@H](C1)O2`, the Percent Effect is -0.957%.

In the case of `Cn1nc2c(cc1=O)CN(Cc1nc(-c3cccnc3)no1)CC2`, the Percent Effect amounted to -1.07%. With `CC(C)SCCn1ccc2[nH]c(=O)c(C#N)cc2c1=O` the figure was 48.5%; with `Cn1ncc2c1NC(=O)CC2c1c(F)cccc1Cl` (stereo unspecified), 2.46%.

Consider `CO[C@H]1CN(CC2CCOCC2)[C@@H]2CCCO[C@H]12`, for which the Percent Effect was 3.3%. Then `COc1ccc(CC(=O)N2CC[C@@H]3CN(C)S(=O)(=O)[C@@H]3CC2)cc1`, with 3.63%.

Consider `CO[C@H]1CC[C@H]2[C@H]1OCCN2Cc1ccc(F)c(F)c1`, for which the Percent Effect turned out to be -6.11%. With `CCCn1cc(NC(=O)c2ccc(S(=O)(=O)CC)cc2)ccc1=O` the figure was 78.9%; with `O=c1[nH]c2c(c(=O)n1C1CCCCC1)CCC2Nc1ccccn1` (stereo unspecified), 28.1%. In the case of `Cc1cccc(-c2noc(CN3CCc4nn(C)c(=O)cc4C3)n2)c1`, the Percent Effect amounted to 68.9%.

Take `CCCN(C(=O)c1ccccn1)c1nc2c(s1)CCc1c-2cnn1C`: the Percent Effect was 50.4%. Regarding `COc1ccccc1C1CC(=O)Nc2c1c(=O)[nH]n2C1CCCC1` (stereo unspecified), the Percent Effect is 5.39%. With `CCCN(C(=O)c1cnccn1)c1nc2c(s1)CCc1c-2cnn1C` the figure was 10.8%; with `CCOc1cccc(C2CC(=O)NCc3nc(N4CCCC4)sc32)c1` (stereo unspecified), 1.45%.

`COc1ccc(C2CC(=O)Nc3nc(N4CCOCC4)sc32)cc1` (stereo unspecified): the Percent Effect is 82.2%. On to `CN(C)C(=O)[C@@H]1C[C@@H]2CCN(C3CCOCC3)C[C@H]2O1`, for which the Percent Effect came to 1.18%. With `CCN(Cc1cccc(F)c1)c1ccc2nnnn2n1`, the Percent Effect turned out to be 50.8%.

On to `Cc1cccc(CN2C[C@@H]3OCCN(S(=O)(=O)N(C)C)[C@@H]3C2)c1`, for which the Percent Effect is 2.13%. Take `CC(O)CCn1ccc2[nH]c(=O)c(C#N)cc2c1=O` (stereo unspecified): the Percent Effect came to 58.6%. As to `Cc1cccc(CN2C[C@H](NS(C)(=O)=O)[C@@H]3OCCC[C@@H]32)n1`, the Percent Effect came out at 0.332%. With `O=C(c1ccncc1)N1C[C@@H]2CC[C@H](C1)N(C(=O)C1CCCC1)C2` the figure was -0.475%; with `O=C(CC1CCCC1)N1C[C@@H]2CCN(c3cccnc3)C[C@@H]2C1`, 1.75%; with `CC(O)(CNc1ccc(Cl)c(C#N)n1)c1ccsc1` (stereo unspecified), 59%. With `Fc1ccccc1CN1C[C@@H]2OCCN(c3ncccn3)[C@@H]2C1` the figure was -1.46%; with `COCc1nc2cc(NCc3scnc3C)ccc2o1`, 13.6%; with `COc1ccc(C2CC(=O)Nc3nc(N4CCOCC4)sc32)c(OC)c1` (stereo unspecified), 86.4%. Then `c1ncc2c(n1)CN(CC1CCCCO1)CC2` (stereo unspecified), with 84.6%; and `Cc1c(Cl)cccc1S(=O)(=O)N1C[C@@H]2CC[C@H](C1)N(C)C2=O`, with 3.71%. Take `CCn1ncnc1C1CC(=O)NCc2nc(N3CCOCC3)sc21` (stereo unspecified): the Percent Effect was determined as 0.366%.

On to `OC1CN(c2nc3c(C(F)(F)F)cccc3s2)C1`, for which the Percent Effect turned out to be -2.21%.

As to `CO[C@H]1CC[C@H]2[C@H]1OCCN2C(=O)CC1=CCCCC1`, the Percent Effect is 18.1%. With `CN(C)C(=O)N1C[C@@H]2CC[C@H](C1)N(Cc1nnc(C3CC3)o1)C2` the figure was 1.65%; with `N#Cc1cc2c(=O)n(CC(O)C(F)(F)F)ccc2[nH]c1=O` (stereo unspecified), 27.3%; with `O=C([C@H]1CCS(=O)(=O)[C@@H]2CN(Cc3ccc(F)cc3)C[C@H]12)N1CCCC1`, 7.12%. With `CN1C(=O)CO[C@H]2CCN(C(=O)Cc3ccc4c(c3)CCCC4)CC[C@@H]21` the figure was 0.27%; with `Cc1cc(=O)n(C)cc1NC(=O)Cc1cc(F)ccc1F`, 69.1%. Consider `Cn1cc(NC(=O)N2CCC2c2ccccc2)ccc1=O` (stereo unspecified), for which the Percent Effect turned out to be 20.1%. As for `c1cnnc(N[C@@H]2CC[C@@H]3CN(Cc4c[nH]c5ccccc45)C[C@@H]32)c1`, the Percent Effect is 0.669%. `CCCn1cc(NC(=O)c2ccc(S(C)(=O)=O)cc2)ccc1=O`: the Percent Effect was 79.3%.

With `COCCN(C(=O)c1ccccn1)c1nc2c(s1)CCc1c-2cnn1C`, the Percent Effect was 52.4%. On to `CN(Cc1ccco1)[C@@H]1CN(CC2CCOCC2)C[C@@H]2CCCO[C@@H]21`, for which the Percent Effect was -0.34%. Turning to `COc1ncccc1C(=O)N1C[C@@H]2COC[C@]2(CN(C)C)C1`, the Percent Effect was -2.56%. Then `COCc1cnc2n1CCN(C(=O)c1ccc3ccccc3n1)C2C` (stereo unspecified), with 10.7%; and `O=C(N1CCCO1)[C@@]12CCO[C@@H]1CCN(Cc1ccccc1)C2`, with 4.7%; and `Cn1ncc2c1NC(=O)CC2c1ccccc1Cl` (stereo unspecified), with 6.28%. Take `COCC(=O)N1C[C@@H](OCc2ccncc2)[C@@H]2OCCC[C@@H]21`: the Percent Effect is 0.763%.

On to `Cn1cc(NC(=O)NCc2ccoc2)ccc1=O`, for which the Percent Effect amounted to 58.5%. Then `Cn1ccnc1NC[C@@H]1CCC[C@@H]2CN(CC3CC3)C[C@@H]21`, with 9.69%. Then `Nc1nc2c(s1)C(c1c(F)cccc1Cl)CC(=O)N2` (stereo unspecified), with 41.6%. On to `Cc1noc([C@]23COC[C@H]2CN(C(C)C)C3)n1`, for which the Percent Effect came to 2.71%. Then `Cc1cc(CN2CCc3cncnc3C2)no1`, with 8.95%; and `O=C([C@H]1CN(Cc2cccnc2)C[C@H]2OCC[C@@H]12)N1CCCO1`, with 2.79%. For `O=C1CC(c2ccccc2C(F)(F)F)c2sc(N3CCOCC3)nc2N1` (stereo unspecified), the Percent Effect was 82.6%. For the compound `Cc1noc([C@H]2CC[C@@H]3[C@@H](CCN3S(C)(=O)=O)O2)n1`, the Percent Effect worked out at 4.83%. `COc1cccc(C2CC(=O)Nc3nc(N4CCOCC4)sc32)c1OC` (stereo unspecified): the Percent Effect was determined as 77.8%. Then `COc1cccc(C2CC(=O)Nc3nc(N4CCCCC4)sc32)c1OC` (stereo unspecified), with 84.4%. With `Cc1noc(C)c1CN1CC[C@H]2C[C@H](c3nccs3)O[C@@H]2C1` the figure was -0.715%. On to `COC(=O)c1ccc(CNC(=O)Nc2ccc(=O)n(C)c2)cc1`, for which the Percent Effect was -0.542%. With `O=C([C@@H]1CCO[C@@H]2CCN(Cc3ccc(F)cc3)C[C@H]21)N1CCCCO1` the figure was 4.98%. With `COc1cccc(-c2n[nH]c3c2CN(C(=O)c2cc(C)n(C)n2)CC3)c1` the figure was -1.18%; with `CC(C)CN1Cc2nc(N)ncc2C1=O`, 91.2%. With `COCCNC(=O)[C@H]1C[C@@H]2CCN(CCc3ccccc3)C[C@@H]2O1` the figure was 1.68%. In the case of `COCCN1C[C@H]2CCC[C@@H](CNc3ncccn3)[C@H]2C1`, the Percent Effect was 5%.

`O=C(c1cccnc1)N1C[C@H]2CN(Cc3cccc(F)c3)C(=O)[C@H]2C1`: the Percent Effect amounted to 7.87%.

Regarding `Cc1ccc(-c2noc(CN3CCc4nn(C)c(=O)cc4C3)n2)cc1`, the Percent Effect was found to be 1.64%. Then `CCn1ncnc1C1CC(=O)NCc2nc(N3CCCC3)sc21` (stereo unspecified), with 2.27%; and `CC(C)Oc1ccccc1C1CC(=O)Nc2c1cnn2C` (stereo unspecified), with 1.57%. For `O=C(c1ccc[nH]1)N1C[C@H](OCc2ccccn2)[C@H]2COC[C@H]21`, the Percent Effect is -1.37%. Then `Cn1nc2c(cc1=O)CN(Cc1nc(C(C)(C)C)no1)CC2`, with 70.1%; and `Cn1nc2c(cc1=O)CN(Cc1nc(-c3ccco3)no1)CC2`, with 5.02%; and `CSCC[C@H]1CN2CCC[C@H]2CN1Cc1coc2ccc(C)cc2c1=O`, with -1.05%. With `CN(C(=O)c1ccccn1)c1nc2c(s1)CCc1c-2cnn1C` the figure was 0.965%; with `O=c1c(CN2CCCCC2)coc2ccc(Cl)cc12`, 62.1%; with `COc1cccc(C2SCC(=O)Nc3n[nH]cc32)c1OC(C)C` (stereo unspecified), 1.84%. With `Cc1cccc(S(=O)(=O)N2CC[C@H]3[C@H]2CCN3c2ncccn2)c1` the figure was 1.51%.

With `O=C(NCC1CC1)[C@@H]1CC[C@@H]2[C@@H](CCN2Cc2ccco2)O1`, the Percent Effect was -0.532%. Turning to `CCOCC1CN(Cc2ccc(F)cc2)Cc2nn(CC3CC3)cc21` (stereo unspecified), the Percent Effect worked out at 3.6%.

In the case of `Cc1noc(C)c1CN1CC[C@H]2[C@@H]1CCC(=O)N2CC1CCOCC1`, the Percent Effect is 3.41%. Then `O=c1c(CN2CCOCC2)coc2ccc(Cl)cc12`, with 28.3%; and `Cc1cc(=O)n(C)cc1NC(=O)Cc1ccc(C(F)(F)F)cc1`, with 1.6%; and `O=C(c1cnc2[nH]c(=O)[nH]c(=O)c2c1)N1CCCC1C1CCCCC1` (stereo unspecified), with 2.68%. With `CN(Cc1ccsc1)C(=O)Nc1ccc(=O)n(C)c1` the figure was 28.4%; with `CCOCC1CN(Cc2ccc(OC)cc2)Cc2nn(CC3CC3)cc21` (stereo unspecified), 60.3%; with `Cn1cc(NC(=O)N2CCC(CN3CCCC3)CC2)ccc1=O`, 0.985%. With `COCCN1C[C@H]2CN(Cc3cccc(OC)c3)CCN2C1=O` the figure was 8.64%. For the compound `CC1CCC(N2Cc3nc(N)ncc3C2=O)CC1` (stereo unspecified), the Percent Effect is 73.8%. Then `Cc1cccc(C(=O)N2CC[C@H]3C[C@@H](C)O[C@@H]3C2)n1`, with 1.1%.

For `c1cnc(N2CC[C@@H]3CN(Cc4ccncc4)CCO[C@@H]3C2)nc1`, the Percent Effect was found to be 4.97%. For `O=C(N1CCCO1)[C@@]12CCO[C@@H]1CCN(Cc1cccnc1)C2`, the Percent Effect is 0.613%. Consider `COc1ccc(CN2C[C@@H]3COC[C@@H](CC(=O)N4CCCC4)[C@@H]3C2)cc1`, for which the Percent Effect was found to be 4.49%.

Source of the values: ChEMBL document CHEMBL3988442, “University of Dundee, Small-Polar-MMV Screening Library” (2021).
